Six compounds from PubChem BioAssay (Tox21) can be followed below.

The nature of assay [1]: qHTS assay to identify small molecule antagonists of the sonic hedgehog signaling (Shh) pathway (AID 1259369; calls by dose curve; also: nearly all actives have a fitted effect of over 45% in size; also: potency is read from the fitted curve at half-maximal effect). The procedure, abridged:
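Gli1 transcriptional reporter (firefly Luc) in NIH/3T3 background, conditioned-medium activated. 24hr exposure, luminescence endpoint.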
For orientation: Quantitative high-throughput screening tests each substance at several concentrations.

The nature of assay [2]: qHTS assay to identify small molecule agonists of the androgen receptor (AR) signaling pathway in the presence of an antagonist - cell viability counter screen (AID 1259379).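 Also: MDA-kb2 human breast cancer cells carrying an MMTV luciferase reporter; series mostly up to about 92 µM; nearly all actives have a fitted effect of over 25% in size.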 The gist of the method: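 Counter screen for cell viability run in parallel with the AR agonist-mode luciferase assay. MDA-kb2 cells were co-treated with nilutamide (3.0uM final) and compounds, then incubated 16 hr at 37C, and CellTiter-Fluor fluorescence was measured.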

A short description of assay [3]: qHTS assay to identify small molecule agonists of the estrogen receptor beta (ER-beta) signaling pathway - cell viability counter screen (AID 1259380). Also: nearly all actives have a fitted effect of over 30% in size. The procedure, abridged:
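In this qHTS counter screen, HEK293T cells carrying an ER-beta/UAS beta-lactamase reporter, grown in 2% charcoal-stripped FBS, received compound for 16 hr; ATP-based CellTiter-Glo luminescence was then read after 30 min at room temperature.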

Assay [4] can be described thus: qHTS assay to identify small molecule antagonists of the estrogen receptor beta (ER-beta) signaling pathway - cell viability counter screen (AID 1259382).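 Also: HEK293T cells carrying ER-beta-UAS-bla reporter stimulated with estradiol; series mostly up to about 92 µM; nearly all actives have a fitted effect of over 55% in size.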 The procedure, abridged: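 HEK293T ER-beta-UAS-bla, 2% charcoal-stripped FBS; compounds + 1nM E2 16 hr 37C; CellTiter-Glo luminescence, 30 min RT.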
In assay [5] the target is Estrogen receptor (Homo sapiens) (UniProt P03372). As to the kind of experiment: qHTS assay to identify small molecule agonists of the estrogen receptor alpha (ER-alpha) signaling pathway in the presence of an antagonist (AID 1259383; calls by dose curve; also: top concentration of the series differs between compounds; nearly all actives have a fitted effect of over 15% in size). The procedure, abridged: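 ER-alpha agonism measured under antagonist challenge: 10.0nM ICI-182,780 (final) plus compound, 15 concentrations, 22hr, VM7Luc4E2 ERE-luciferase cells. Read by luminescence.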

A short description of assay [6]: qHTS assay to identify small molecule agonists or antagonists of the thyroid stimulating hormone receptor (TSHR) signaling pathway - wild type cell line counter screen (AID 1259384; calls by dose curve). The gist of the method: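 Counter screen in untransfected Hek293: compounds (15-point titration, triplicate) plus phosphodiesterase inhibitor Ro20-1724 added after 18 h plating; 30 min RT. Intracellular cAMP via competitive d2/cryptate immunoassay, 1 h incubation.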

The target of assay [7] is Thyrotropin receptor (Homo sapiens) (UniProt P16473). As to the kind of experiment: qHTS assay to identify small molecule antagonists of the thyroid stimulating hormone receptor (TSHR) signaling pathway (AID 1259385; calls by dose curve; also: nearly all actives have a fitted effect of over 20% in size). The procedure, abridged: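 Antagonist mode: compound-treated TSHR-expressing HEK293 cells were stimulated with 1.5 ng/mL TSH (final) in presence of Ro20-1724 for 30 min at RT. HTRF cAMP detection after 1 h; each compound tested at 15 concentrations, triplicate.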

The nature of assay [8]: qHTS assay to identify small molecule agonists of the estrogen receptor alpha (ER-alpha) signaling pathway in the presence of an antagonist - cell viability counter screen (AID 1259386).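 Also: series mostly up to about 92 µM; cells exposed to compounds for 22 h at 37 °C before the viability read; nearly all actives have a fitted effect of over 30% in size.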 The gist of the method:
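Steps: 5-day stripped-FBS culture; seed and incubate 24hr; add ICI-182,780 (10.0nM final); pin 15-point compound titration; incubate 22hr at 37C; add CellTiter-Fluor at 21hr; read fluorescence.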

For assay [9], the target named is Progesterone receptor (Homo sapiens) (UniProt P06401). As to the kind of experiment: qHTS assay to identify small molecule agonists of the progesterone receptor (PR) signaling pathway (AID 1346784; calls by dose curve; also: nearly all actives have a fitted effect of over 30% in size). The procedure, abridged: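 Seed PR-UAS-bla HEK 293T cells (2% charcoal-stripped FBS), incubate 6 hr at 37C; add compounds in DMSO, 16 hr at 37C; add LiveBLAzer B/G substrate, 2 hr RT; read fluorescence intensity.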

The target is the same in assay [10]. As to the kind of experiment: qHTS assay to identify small molecule antagonists of the progesterone receptor (PR) signaling pathway (AID 1346795; active = well fitted inhibition curve with a large enough effect in the signal ratio in the repeat runs, not every such curve was filed as active; the % refers to the signal ratio). The gist of the method: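 Screening used a GripTite HEK293T line with PR-responsive UAS-beta-lactamase. Cells were challenged with compound in the presence of 1 nM R5020 final for 16 hr at 37C; B/G FRET substrate, 2 hr room temperature, fluorescence.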

The nature of assay [11]: qHTS assay to identify small molecule antagonists of the progesterone receptor (PR) signaling pathway - cell viability counter screen (AID 1346798). Also: series mostly up to about 92 µM; nearly all actives have a fitted effect of over 50% in size. The procedure, abridged:
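Measures cytotoxicity in parallel with the PR antagonist reporter read: HEK293T PR-UAS-bla cells get compound and R5020 for 16 hr, and remaining viable cells are quantified by CellTiter-Glo luminescence.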

Assay [12] can be described thus: qHTS assay to identify small molecule agonists of the progesterone receptor (PR) signaling pathway - cell viability counter screen (AID 1346799; calls by dose curve; also: nearly all actives have a fitted effect of over 45% in size). The gist of the method:
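Using the same plates as the PR reporter screen, HEK293T PR-UAS-bla cells received compounds for 16 hr at 37C and were then lysed with CellTiter-Glo; luminescence was read 30 min later at room temperature.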

A short description of assay [13]: qHTS assay to identify small molecule antagonists of the TGF-beta/Smad signaling pathway - cell viability counter screen (AID 1346824). Also: nearly all actives have a fitted effect of over 50% in size. The gist of the method: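 Cytotoxicity counter-screen run in the same wells as the beta-lactamase Smad reporter read: CellTiter-Glo luminescence after 30 min at room temperature. HEK 293T SBE-bla cells had 5 hr compound exposure at 37 C with TGF-beta1 (0.25 ng/mL stock).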

Assay [14] is described as follows: qHTS assay to identify small molecule agonists of the TGF-beta/Smad signaling pathway - cell viability counter screen (AID 1346829). Also: top concentration of the series differs between compounds; nearly all actives have a fitted effect of over 45% in size. The gist of the method:
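CellTiter-Glo luminescence readout; SBE-bla HEK 293T cells, overnight plating, compound 5 hr at 37 C/5% CO2, then bla substrate 2 hr RT, then CellTiter-Glo 30 min RT.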

The target in assay [15] is Thyrotropin-releasing hormone receptor (Homo sapiens) (UniProt P34981). As to the kind of experiment: qHTS assay to identify small molecule antagonists of the thyrotropin-releasing hormone receptor (TRHR) signaling pathway (AID 1346877; active = well fitted inhibition curve with a large enough effect in the repeat runs, not every such curve was filed as active; also: series mostly up to about 51 µM). The gist of the method: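 Human TRHR in HEK293 cells; inhibition of the intracellular calcium rise triggered by 1 nM TRH was followed by fluorescence over 3 min. Compounds were run at 15 concentrations, three replicates each.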

Assay [16] shares this target. As to the kind of experiment: qHTS assay to identify small molecule agonists of the thyrotropin-releasing hormone receptor (TRHR) signaling pathway (AID 1346891; calls by dose curve;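 also: HEK293 cells expressing TRHR with calcium dye readout; series mostly up to about 58 µM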). The procedure, abridged: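 Overnight-plated (18 h, 37 °C, 5% CO2) TRHR-Hek293 cells; 2 h calcium dye at 37 °C; compound in DMSO; 3-min kinetic fluorescence read.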
Assay [17] in a line: qHTS assay to identify small molecule agonists of the TGF-beta/Smad signaling pathway (AID 1346859; active = well fitted activation curve with a large enough effect in the signal ratio in the repeat runs, not every such curve was filed as active; the % refers to the signal ratio; also: series mostly up to about 77 µM). The gist of the method: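 Beta-lactamase reporter activity downstream of Smad binding elements was measured in stably transfected HEK 293T cells; compounds were incubated for 5 hr, substrate for 2 hr at room temperature.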
Assay [18] addresses Androgen receptor (Homo sapiens) (UniProt P10275). As to the kind of experiment: qHTS assay to identify small molecule agonists of the androgen receptor (AR) signaling pathway in the presence of an antagonist (AID 1259381; calls by dose curve; also: nearly all actives have a fitted effect of over 15% in size). The gist of the method:
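AR antagonist background: nilutamide 3.0uM final. Cell line: MDA-kb2, MMTV-driven luciferase, responsive to both AR and GR. Exposure 16hr, 37C, no CO2; ONE-Glo luminescence.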

Assay [19] deals with Estrogen receptor beta (Homo sapiens) (UniProt Q92731). As to the kind of experiment: qHTS assay to identify small molecule agonists of the estrogen receptor beta (ER-beta) signaling pathway (AID 1259377; active = well fitted activation curve with a large enough effect in the signal ratio in the repeat runs, not every such curve was filed as active; the % refers to the signal ratio). The gist of the method:
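Screening used GripTite ER-beta-UAS-bla cells held in 2% charcoal-stripped FBS medium. After overnight (16 hr) compound incubation at 37C, beta-lactamase activity was detected with a FRET substrate by fluorescence.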

Molecules are shown by their SMILES. Records with an inconclusive call do not appear. The source made the active and inactive calls. Unless noted, calls follow the shape of the dose curve; as a rule, active = well fitted curve in the direction sought with a large enough effect in the repeat runs; inconclusive = weak or mixed curves; inactive = no such curve, though single readings can be large; an effect the other way counts as inactive or inconclusive.

Thyrotropin receptor (Homo sapiens), sequence (P16473 whole entry, looked up): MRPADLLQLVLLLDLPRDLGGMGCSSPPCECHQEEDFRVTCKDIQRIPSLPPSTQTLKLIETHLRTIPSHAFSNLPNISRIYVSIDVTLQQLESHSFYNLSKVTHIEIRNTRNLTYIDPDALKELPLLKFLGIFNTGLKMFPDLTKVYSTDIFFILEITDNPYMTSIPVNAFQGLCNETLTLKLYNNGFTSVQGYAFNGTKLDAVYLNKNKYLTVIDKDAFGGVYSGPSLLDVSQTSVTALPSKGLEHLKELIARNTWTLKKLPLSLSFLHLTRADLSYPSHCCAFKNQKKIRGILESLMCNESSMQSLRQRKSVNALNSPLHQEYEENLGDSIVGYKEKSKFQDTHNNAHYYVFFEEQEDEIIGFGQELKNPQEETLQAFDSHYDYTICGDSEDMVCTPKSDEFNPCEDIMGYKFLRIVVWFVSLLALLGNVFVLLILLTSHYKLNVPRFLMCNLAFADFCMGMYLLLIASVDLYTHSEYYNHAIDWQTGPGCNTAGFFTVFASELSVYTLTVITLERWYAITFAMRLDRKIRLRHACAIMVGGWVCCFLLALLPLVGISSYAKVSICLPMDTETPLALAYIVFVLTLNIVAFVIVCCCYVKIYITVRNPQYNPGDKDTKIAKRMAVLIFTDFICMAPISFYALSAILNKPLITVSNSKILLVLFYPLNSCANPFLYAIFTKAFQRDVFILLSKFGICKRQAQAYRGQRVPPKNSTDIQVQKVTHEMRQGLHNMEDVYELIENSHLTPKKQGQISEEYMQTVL
Progesterone receptor (Homo sapiens), sequence (P06401 whole entry, looked up): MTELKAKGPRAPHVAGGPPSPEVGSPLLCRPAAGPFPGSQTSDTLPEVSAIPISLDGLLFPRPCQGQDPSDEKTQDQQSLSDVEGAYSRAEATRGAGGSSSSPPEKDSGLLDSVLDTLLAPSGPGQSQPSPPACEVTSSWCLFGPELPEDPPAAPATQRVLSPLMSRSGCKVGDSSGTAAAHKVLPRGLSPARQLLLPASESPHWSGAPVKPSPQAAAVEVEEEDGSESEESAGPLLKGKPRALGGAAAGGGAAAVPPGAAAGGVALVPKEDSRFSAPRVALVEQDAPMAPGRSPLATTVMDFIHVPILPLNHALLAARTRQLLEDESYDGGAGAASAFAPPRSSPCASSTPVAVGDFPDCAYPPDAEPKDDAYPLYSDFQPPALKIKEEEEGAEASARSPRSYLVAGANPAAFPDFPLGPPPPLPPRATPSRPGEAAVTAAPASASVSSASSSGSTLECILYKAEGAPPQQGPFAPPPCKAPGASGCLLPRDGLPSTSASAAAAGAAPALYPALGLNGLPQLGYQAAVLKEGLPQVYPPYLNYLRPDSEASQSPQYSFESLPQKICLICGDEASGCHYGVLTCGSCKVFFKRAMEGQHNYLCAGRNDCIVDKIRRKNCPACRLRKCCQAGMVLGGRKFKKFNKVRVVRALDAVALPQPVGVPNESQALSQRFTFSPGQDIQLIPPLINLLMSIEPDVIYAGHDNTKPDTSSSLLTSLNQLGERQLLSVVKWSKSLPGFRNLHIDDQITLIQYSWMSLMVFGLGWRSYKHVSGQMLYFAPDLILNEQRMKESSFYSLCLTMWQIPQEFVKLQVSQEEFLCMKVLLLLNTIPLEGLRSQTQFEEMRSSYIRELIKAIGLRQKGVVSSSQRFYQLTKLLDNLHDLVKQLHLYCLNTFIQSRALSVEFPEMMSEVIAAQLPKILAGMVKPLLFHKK
Estrogen receptor (Homo sapiens), sequence (P03372 whole entry, looked up): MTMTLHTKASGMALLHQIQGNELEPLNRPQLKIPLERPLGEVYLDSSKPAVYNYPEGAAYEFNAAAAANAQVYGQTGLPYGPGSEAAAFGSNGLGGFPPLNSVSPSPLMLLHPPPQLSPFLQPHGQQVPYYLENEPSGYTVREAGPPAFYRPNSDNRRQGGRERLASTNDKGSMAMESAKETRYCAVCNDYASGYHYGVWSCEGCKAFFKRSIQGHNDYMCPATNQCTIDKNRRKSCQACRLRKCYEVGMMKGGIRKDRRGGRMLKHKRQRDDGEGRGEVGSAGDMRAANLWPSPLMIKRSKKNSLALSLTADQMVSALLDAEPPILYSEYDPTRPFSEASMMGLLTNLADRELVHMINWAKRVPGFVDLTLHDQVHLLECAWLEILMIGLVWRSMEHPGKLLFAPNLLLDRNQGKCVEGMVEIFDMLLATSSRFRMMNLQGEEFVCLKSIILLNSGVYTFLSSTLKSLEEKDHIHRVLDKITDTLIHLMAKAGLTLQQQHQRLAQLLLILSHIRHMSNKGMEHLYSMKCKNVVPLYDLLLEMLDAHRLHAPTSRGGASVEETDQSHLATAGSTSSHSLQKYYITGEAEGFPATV
Thyrotropin-releasing hormone receptor (Homo sapiens), sequence (P34981 whole entry, looked up): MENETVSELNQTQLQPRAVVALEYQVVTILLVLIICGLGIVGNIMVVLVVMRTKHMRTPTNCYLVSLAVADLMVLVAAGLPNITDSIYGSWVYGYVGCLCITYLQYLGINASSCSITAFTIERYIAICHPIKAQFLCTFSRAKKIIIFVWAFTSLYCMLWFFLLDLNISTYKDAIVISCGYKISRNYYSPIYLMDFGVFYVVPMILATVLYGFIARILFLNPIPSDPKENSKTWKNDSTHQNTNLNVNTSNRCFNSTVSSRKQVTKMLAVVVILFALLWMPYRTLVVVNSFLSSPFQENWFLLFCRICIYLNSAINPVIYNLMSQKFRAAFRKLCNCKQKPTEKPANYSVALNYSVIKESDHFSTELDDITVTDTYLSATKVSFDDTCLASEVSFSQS
Estrogen receptor beta (Homo sapiens), sequence (Q92731 whole entry, looked up): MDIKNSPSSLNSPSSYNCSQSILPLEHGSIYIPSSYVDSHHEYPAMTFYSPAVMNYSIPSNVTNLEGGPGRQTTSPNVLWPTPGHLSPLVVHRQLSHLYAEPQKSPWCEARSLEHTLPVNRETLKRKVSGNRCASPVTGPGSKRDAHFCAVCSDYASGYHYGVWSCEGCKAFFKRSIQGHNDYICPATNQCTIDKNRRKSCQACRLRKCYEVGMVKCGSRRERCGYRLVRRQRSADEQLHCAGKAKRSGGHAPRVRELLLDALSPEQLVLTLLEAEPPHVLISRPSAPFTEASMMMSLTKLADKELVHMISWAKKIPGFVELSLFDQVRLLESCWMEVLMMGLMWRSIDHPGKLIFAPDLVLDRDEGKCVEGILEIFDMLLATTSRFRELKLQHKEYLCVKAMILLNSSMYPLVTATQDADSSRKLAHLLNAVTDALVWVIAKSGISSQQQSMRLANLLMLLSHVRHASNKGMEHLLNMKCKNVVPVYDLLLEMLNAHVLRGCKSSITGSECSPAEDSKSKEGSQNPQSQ
Androgen receptor (Homo sapiens), sequence (P10275 whole entry, looked up): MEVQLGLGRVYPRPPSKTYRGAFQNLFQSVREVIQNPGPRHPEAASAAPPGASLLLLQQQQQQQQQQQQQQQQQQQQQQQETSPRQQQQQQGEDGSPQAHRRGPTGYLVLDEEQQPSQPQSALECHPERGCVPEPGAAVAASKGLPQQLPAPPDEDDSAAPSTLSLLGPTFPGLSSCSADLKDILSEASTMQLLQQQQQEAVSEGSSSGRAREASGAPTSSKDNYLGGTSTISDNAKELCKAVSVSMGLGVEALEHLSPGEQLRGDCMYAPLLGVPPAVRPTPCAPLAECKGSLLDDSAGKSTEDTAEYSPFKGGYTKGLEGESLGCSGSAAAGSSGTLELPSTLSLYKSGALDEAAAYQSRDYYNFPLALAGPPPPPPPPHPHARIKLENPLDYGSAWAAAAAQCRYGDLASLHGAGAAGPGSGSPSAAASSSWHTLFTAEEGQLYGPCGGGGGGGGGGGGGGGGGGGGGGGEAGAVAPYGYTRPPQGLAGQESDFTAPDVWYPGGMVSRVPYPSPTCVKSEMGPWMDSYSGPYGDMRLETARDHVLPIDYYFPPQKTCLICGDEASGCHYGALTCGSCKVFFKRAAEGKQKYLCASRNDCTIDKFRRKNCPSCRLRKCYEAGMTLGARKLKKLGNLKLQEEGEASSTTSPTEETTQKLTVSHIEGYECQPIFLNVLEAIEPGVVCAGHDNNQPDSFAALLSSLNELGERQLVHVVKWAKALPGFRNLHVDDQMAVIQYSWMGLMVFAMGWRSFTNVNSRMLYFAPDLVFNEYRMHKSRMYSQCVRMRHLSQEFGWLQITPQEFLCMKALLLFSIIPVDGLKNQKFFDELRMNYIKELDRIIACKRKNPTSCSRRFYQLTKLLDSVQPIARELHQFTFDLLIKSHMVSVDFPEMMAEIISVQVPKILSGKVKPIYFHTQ

In the case of `Cc1cccc(C)c1NC1=NCCCS1`, the Potency entry in assay [1], in [2], in assay [3], in [4], in assay [5] and in assay [7] was “inactive” each time. In addition, the Potency result in [8], in assay [9], in assay [10], in assay [11], in [12] and in [13] was “inactive” throughout. The Potency entry in assay [14] and in assay [15] was “inactive” in each case. Moreover, the call in assay [6] and in assay [16] was inactive.

In the case of `Cc1ccc2c(C)cccc2c1`, the Potency entry in [1], in assay [2], in assay [3], in [4], in [5] and in assay [7] was “inactive” each time. The Potency result in [8], in assay [10], in assay [11], in [12], in assay [13] and in assay [14] was “inactive” in each case. Further, the Potency result in [15] was “inactive”. Also, the call in [6], in assay [17] and in assay [16] was inactive.

On to `NC(=O)CF`, for which the Potency result in [1], in assay [2], in [3], in assay [4], in assay [5] and in assay [7] was “inactive” in each case. In addition, the Potency result in assay [8], in assay [9], in assay [10], in assay [11], in assay [12] and in assay [13] was “inactive” throughout. For the same compound, the Potency entry in assay [14] and in [15] was “inactive” in each case. The result in [6], in assay [17] and in assay [16] was inactive.

`C=C(Cl)Cl`: the Potency result in assay [1], in assay [2], in assay [3], in assay [18], in assay [4] and in [5] was “inactive” throughout. For the same compound, the Potency result in assay [7], in [8], in assay [9], in assay [10], in [11] and in [12] was “inactive” throughout. Further, the Potency entry in assay [13] and in assay [14] was “inactive” each time. Further, the call in assay [6] and in [17] was inactive.

Take `N#CC(C#N)=C(C#N)C#N`: the Potency in [1] was 14.3 µM (active). Further, the Potency result in assay [19], in assay [3], in assay [4], in assay [5], in [10] and in [11] was “inactive” in each case. Further, the Potency entry in assay [12], in assay [13], in assay [14] and in [15] was “inactive” throughout. Also, the call in [17] and in assay [16] was inactive.

Take `CCc1ccccc1N`: the Potency result in [1], in assay [2], in [3], in assay [4], in [5] and in assay [7] was “inactive” throughout. The Potency result in assay [8], in assay [9], in [12], in assay [13] and in assay [14] was “inactive” in each case. In addition, the result in [6] and in assay [17] was inactive.
